This is an account of results in PubChem BioAssay (EPA / NIEHS).

The source made the active and inactive calls. How the source made its calls: active means hit-call score of the fitted dose curve at least 0.9, where 1 is the maximum; inactive means score below 0.9.

Read-out in the assay: Matrix Metallopeptidase 1 (MMP1), MMP1 (gene 4312)
Kind of assay: BSK_hDFCGF_MMP1: BioMAP Diversity Plus: hDFCGF Assay for Matrix Metallopeptidase 1 (MMP1) Biomarker Activity (AID 2283064). The conditions noted are these: primary human foreskin fibroblasts; actives raise or lower the signal. The method, then:
BSK_hDFCGF is a cell-based, multiplexed-readout assay that uses foreskin fibroblast, a human skin primary cell, with measurements taken at 24 hours after chemical dosing in a 96-well plate.BSK_hDFCGF_MMP1 is an assay component measured in the BSK_hDFCGF assay. It measures MMP-1 antibody related to regulation of gene expression using ELISA technology.Data from the assay component BSK_hDFCGF_MMP1 was analyzed into 1 assay endpoint. This assay endpoint, BSK_hDFCGF_MMP1, was analyzed with bidirectional fitting relative to DMSO as the negative control and baseline of activity. Using a type of binding reporter, gain or loss-of-signal activity can be used to understand changes in the signaling as they relate to the gene MMP1. Furthermore, this assay endpoint can be referred to as a primary readout, because this assay has produced multiple assay endpoints where this one serves a signaling function. To generalize the intended target to other relatable targets, this assay endpoint is annotated to the protease intended target family, where the subfamily is matrix metalloproteinase.
The levels of cell surface (or secreted, indicated by the prefix "s") biomarker endpoints were measured by ELISA. Overt cytotoxicity to cells in confluent adherent cultures (all systems other than the BT system) was assessed by measuring total protein levels using sulforhodamine B (SRB) staining in parallel cultures at the time of biomarker measurements, indicated as SRB endpoints. For proliferation assays for adherent cell types, individual cell types are cultured at sub-confluence and relative cell numbers quantified by SRB staining at time points optimized for each system (48 h: 3C and CASM3C systems; 72 h: BT and HDF3CGF systems; 96 h: SAg system). SRB was performed by staining cells with 0.1% SRB after fixation with 10% TCA and reading wells at 560 nm.Viability and proliferation of PBMC (T cells) was quantified by Alamar Blue reduction for the SAg and BT systems. For PBMC viability (referred to as PBMC Cytotoxicity within the assay endpoint names), cells were plated (75,000/well in a 96-well plate) and then chemical samples added for 1 h before addition of activators, SEB and TSST-1 (20 ng/mL final concentration each). Cells were incubated for 90 h. Then, Alamar Blue (20 uL/well) (Invitrogen, Cat DAL1100) was added for 6 h, and the plates were read with a fluorescence microplate reader at 546/580 nm (excitation/emission). For PBMC proliferation, cells were plated and activated as above but incubated for only 16 h prior to addition of Alamar Blue. Plates were read after 6 h.
Take `Nc1cccc(N)c1`: the result was inactive.
On the same count and under the same terms, for `O=C(O)c1cccc(N(Cc2cccnc2)c2ccc(OC(F)F)c(OC(F)F)c2)c1` the value was “inactive”; for `Cc1ccc(C)c(O)c1`, “inactive”.
As usually defined, the AC50 is the concentration at which the activity in the assay is half-maximal. In the case of `O=C(CCCCCCCCc1cccnc1)N1CCC(C=C(c2ccccc2)c2ccccc2)CC1`, the AC50 was 9.34 µM (active).
With `CCOC(=O)CC(CC(=O)OCC)(OC(C)=O)C(=O)OCC`, the result was inactive.
Still for that read-out and setting: then `CCN(C(=O)c1cc(C)cc(OC[C@H](C)Nc2ccncc2)c1)C(C)C`, with “inactive”; and `CC(C)CCCCCCCOC(=O)CCCCC(=O)OCCCCCCCC(C)C`, with “inactive”; and `CCCCCCCCCCCCCCCO`, with “inactive”.
Still for that read-out and setting: then `Oc1ccc2c(c1)-c1ccccc1C2`, with “inactive”.
On the same count and under the same terms, then `CCCN(C1CCN(C(=O)C2CCNCC2)CC1)[C@@H]1CCc2ccc(OC)cc2C1`, with “inactive”.
For `CCc1cc(SCc2sc(-c3ccc(C(F)(F)F)cc3)nc2CN2CCN(c3ccc(OC)cc3)CC2)ccc1OCC(=O)O`, the AC50 is 1.8 µM (active).
On to `O=P(OC(CCl)CCl)(OC(CCl)CCl)OC(CCl)CCl`, for which the outcome was inactive.
Still for that read-out and setting: for `C[C@](N)(Cc1ccc(O)c(O)c1)C(=O)O` the value was “inactive”; for `CCNc1ccccc1`, “inactive”; for `NC(=O)NO`, “inactive”.
Still for that read-out and setting: then `CC(=O)OCCC(C)C`, with “inactive”.
As for `CCCCCCCCO`, the outcome was inactive.
Still for that read-out and setting: for `COC(=O)CC(=O)OC` the value was “inactive”; for `CC(C)=CCCC(C)=CC=O`, “inactive”.
With `O=C1OC(=O)C2C3C=CC(C3)C12` (stereo not given), the result was inactive.
The same measure, in the same setting: for `CN(C)c1ccc(N=NS(=O)(=O)O)cc1` the value was “inactive”; for `CC1(C)C(=O)N(Br)C(=O)N1Br`, “inactive”.
Still for that read-out and setting: for `COC(=O)c1c(Cl)c(Cl)c(C(=O)OC)c(Cl)c1Cl` the value was “inactive”.
Still for that read-out and setting: then `O=C(O)c1cc(N=Nc2ccc(S(=O)(=O)Nc3ccccn3)cc2)ccc1O`, with “inactive”; and `O=C(O)CC(O)C(=O)O` (stereo not given), with “inactive”; and `Cc1c(-c2cccnc2)c2ccccc2n1CCCCC(=O)O`, with “inactive”.
`Cc1ccc(O)cc1`: the outcome was inactive.
On the same count and under the same terms, for `CC/C(=C\C(=N/O)C(N)=O)C(C)[N+](=O)[O-]` (stereo not given) the value was “inactive”; for `Cn1cnc([N+](=O)[O-])c1Sc1ncnc2nc[nH]c12`, “inactive”.
For `COc1ccc2sc(C(=O)Nc3nnn[nH]3)c(OC(C)C)c2c1`, the AC50 was 13.9 µM (active).
`CCCCCCCCCCCCc1ccccc1`: the outcome was inactive.
The same measure, in the same setting: then `Clc1nc(Cl)c(Cl)c(Cl)c1Cl`, with “inactive”; and `Fc1ccccc1[C@@H](F)COC1CCC(Nc2ncnc3[nH]ncc23)CC1` (stereo not given in full), with “inactive”.
Still for that read-out and setting: then `CC(C)c1cccc(C(C)C)c1N1C(=O)c2ccc(O)cc2C1=O`, with “inactive”.
Still for that read-out and setting: then `CC(C)=CCCC(C)CCO` (stereo not given), with “inactive”; and `COc1ccc(/C=C/S(=O)(=O)NC(=O)c2ccc(C)cc2Cl)cc1`, with “inactive”.
With `CCCCCCc1ccc(O)cc1O`, the AC50 is 37.9 µM (active).
Turning to `CC(=O)OC[C@H]1O[C@@](COC(C)=O)(O[C@H]2O[C@H](COC(C)=O)[C@@H](OC(C)=O)[C@H](OC(C)=O)[C@H]2OC(C)=O)[C@@H](OC(C)=O)[C@@H]1OC(C)=O`, the result was inactive.
Still for that read-out and setting: for `CCCCC(CC)COC(=O)c1ccc(C(=O)OCC(CC)CCCC)cc1` (stereo not given) the value was “inactive”; for `CCn1nc(Cc2ccccc2)cc1C1CCN(C[C@H]2C[C@H](N(C)[C@@H](C(=O)O)C(C)C)C[C@@H]2c2cccc(F)c2)CC1`, “inactive”.
